Test results from PubChem BioAssay (NCI).
This is part of a sample that, as a whole, favours compounds with a hit. Of some 83,000 tested, about 20% had one in any assay.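 Single-concentration screen, 48 h exposure, 96-well plates. Endpoint: percent growth. Below 10 = active.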 Calls of active or inactive are those of the source. Where a SMILES comes first, the peptide text is derived from it. Bridges are numbered along the chain shown (N, C = ends). [ ]: non-standard residue; d: D form. The star is where a group is joined. ξ: configuration not given here. ξNMePhe(4-NMe2) = CNC(Cc1ccc(N(C)C)cc1)C(=O)O; Picolinoyl(3-OH) = O=C(c1ncccc1O)*; ξPip(4-oxo) = O=C1CCNC(C(=O)O)C1; Phg = N[CH](C(=O)O)c1ccccc1; Abu = CC[CH](N)C(=O)O

The molecules below were run on PC-3 prostate (assay: NCI-60 one-dose screen, 48 h (100 = growth as untreated, 0 = no growth, -100 = all killed)). Conditions: 10 µM.

| SMILES | growth |
| --- | --- |
| Cc1cccc(C(=O)N(C(C)C)C(C)C)c1 | 92.8% (inactive) |
| CC1(C)/C(=C\CO)C2CCC1C2 (centres undefined) | 95% (inactive) |
| CN(C)c1ccc(S(=O)(=O)O)cc1 | 88.9% (inactive) |
| N#CSc1cc(S(N)(=O)=O)ccc1N | 109% (inactive) |
| CCC1NC(=O)C(NC(=O)c2ncccc2O)C(C)OC(=O)C(c2ccccc2)NC(=O)C2CC(=O)CCN2C(=O)C(Cc2ccc(N(C)C)cc2)N(C)C(=O)C2CCCN2C1=O (centres undefined) (tested in a mixture with another compound) ({Picolinoyl(3-OH)}-T[Abu]P[ξNMePhe(4-NMe2)][ξPip(4-oxo)][Phg]; ester 1-C; configuration not given here) | 55.5% (inactive) |
| C=CCNc1ccccc1 | 85.2% (inactive) |
| CCOC(=O)C(CCC(C)C)C(=O)OCC | 107% (inactive) |
| COc1cccc(Sc2ccc([N+](=O)[O-])c3no[n+]([O-])c23)c1 | 59.4% (inactive) |
| CC1CC(O)CC(C)(C)C1 (centres undefined) | 94.8% (inactive) |
| Oc1ccccc1O | 87.4% (inactive) |
| Clc1ccc(-c2n[nH]c3c2Cc2ccccc2-3)cc1Cl | 92.4% (inactive) |
| CC1OC(Oc2c(-c3ccc(O)c(O)c3)oc3cc(O)cc(O)c3c2=O)C(O)C(O)C1O (centres undefined) | 95.5% (inactive) |
| O=c1[nH]nc(SC2CCCCC2)c(=O)[nH]1 | 90.6% (inactive) |
| CC(C)C1CCCCC1O (centres undefined) | 98.3% (inactive) |
| CCC(C#N)(CC)c1ccccc1 | 102% (inactive) |
| CC(=O)c1ccc(C(C)(C)C)cc1 | 91.2% (inactive) |
| CC(C)OC(=O)c1cc(NC(=S)OC(C)C)ccc1Cl | 83.3% (inactive) |
| Cc1cc2ccccc2c(O)c1C#N | 105% (inactive) |
| OCCN1CCOCC1 | 109% (inactive) |
| CC(=O)Oc1ccc(Br)cc1C(=O)O | 92.2% (inactive) |
| C#CCSc1nnnn1-c1ccc(Br)c(C)c1 | 99.7% (inactive) |
| c1ccc2c(c1)Sc1ccccc1S2 | 91.4% (inactive) |

Each molecule was assayed on SK-MEL-5 melanoma in the same assay as above. Conditions: 10 µM.

| SMILES | growth |
| --- | --- |
| CCCC1(c2ccccc2)NC(=O)NC1=O (centres undefined) | 99.3% (inactive) |
| O=C(NN=C1CCCCC1)C(=O)NN=C1CCCCC1 | 99.9% (inactive) |
| CC(=O)OC(OC(C)=O)C1CCCO1 (centres undefined) | 104% (inactive) |
| CCOc1ccc(/C=N/N=C(N)N)cc1OCC | 98.5% (inactive) |
| COc1ccc2c(NCCCCCCCCNc3c4ccccc4nc4cc(OC)ccc34)c3ccccc3nc2c1 | -100% (active) |
| Nc1ncnc2[nH]ncc12 | 15% (inactive) |
| Cc1ccc(C(=O)c2ccccc2)c(C)c1 | 107% (inactive) |
| O=C(c1ccc(Cl)cc1)c1ccccc1Cl | 94.5% (inactive) |
| COc1cc2c(cc1O)CC[C@@H]1C2CC[C@@]2(C)C1CC[C@@H]2O (some centres undefined) | -22.1% (active) |
| CC(=O)OCC1=CC2OC(=O)C3=COC(OC4OC(CO)C(O)C(O)C4O)C1C32 (centres undefined) | 104% (inactive) |
| CC1(C)N=C(N)N=C(N)N1c1cccc(Br)c1 | 26.7% (inactive) |
| C/C(=C\c1ccc([N+](=O)[O-])cc1)C(=O)O | 97.8% (inactive) |
| Oc1ccccc1-c1nnco1 | 102% (inactive) |
| CO[C@H]1C[C@@H]2CC[C@@H](C)[C@@](O)(O2)C(=O)C(=O)N2CCCC[C@H]2C(=O)O[C@H]([C@H](C)C[C@@H]2CC[C@@H](O)[C@H](OC)C2)CC(=O)[C@H](C)C=C(C)[C@@H](O)[C@@H](OC)C(=O)[C@H](C)C[C@H](C)/C=C/C=C/C=C1C | 24.8% (inactive) |
| Cc1cccc(C(=O)N(C(C)C)C(C)C)c1 | 95.3% (inactive) |
| CC1(C)/C(=C\CO)C2CCC1C2 (centres undefined) | 102% (inactive) |
| CN(C)c1ccc(S(=O)(=O)O)cc1 | 98.9% (inactive) |
| O=[N+]([O-])c1ccc(/C=C/C=C/c2ccccc2)c(Cl)c1 | 101% (inactive) |
| N#CSc1cc(S(N)(=O)=O)ccc1N | 101% (inactive) |

| SMILES | growth |
| --- | --- |
| CCC1NC(=O)C(NC(=O)c2ncccc2O)C(C)OC(=O)C(c2ccccc2)NC(=O)C2CC(=O)CCN2C(=O)C(Cc2ccc(N(C)C)cc2)N(C)C(=O)C2CCCN2C1=O (centres undefined) (tested in a mixture with another compound) ({Picolinoyl(3-OH)}-T[Abu]P[ξNMePhe(4-NMe2)][ξPip(4-oxo)][Phg]; ester 1-C; configuration not given here) | -21.7% (active) |
| C=CCNc1ccccc1 | 102% (inactive) |
| CCOC(=O)C(CCC(C)C)C(=O)OCC | 102% (inactive) |
| COc1cccc(Sc2ccc([N+](=O)[O-])c3no[n+]([O-])c23)c1 | 88.9% (inactive) |
| CC1CC(O)CC(C)(C)C1 (centres undefined) | 104% (inactive) |
| Oc1ccccc1O | 89.3% (inactive) |
| Clc1ccc(-c2n[nH]c3c2Cc2ccccc2-3)cc1Cl | 95.6% (inactive) |
| CC1OC(Oc2c(-c3ccc(O)c(O)c3)oc3cc(O)cc(O)c3c2=O)C(O)C(O)C1O (centres undefined) | 91.8% (inactive) |
| O=c1[nH]nc(SC2CCCCC2)c(=O)[nH]1 | 112% (inactive) |
| CC(C)C1CCCCC1O (centres undefined) | 103% (inactive) |
| CCC(C#N)(CC)c1ccccc1 | 98.6% (inactive) |
| CC(=O)c1ccc(C(C)(C)C)cc1 | 101% (inactive) |
| CC(C)OC(=O)c1cc(NC(=S)OC(C)C)ccc1Cl | 44% (inactive) |
| Cc1cc2ccccc2c(O)c1C#N | 104% (inactive) |
| OCCN1CCOCC1 | 103% (inactive) |
| CC(=O)Oc1ccc(Br)cc1C(=O)O | 104% (inactive) |
| C#CCSc1nnnn1-c1ccc(Br)c(C)c1 | 88.3% (inactive) |
| c1ccc2c(c1)Sc1ccccc1S2 | 101% (inactive) |
